Laboratory results reported in PubChem BioAssay (NCI).
This is part of a sample that, as a whole, favours compounds with a hit. Of some 83,000 tested, about 20% had one in any assay.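 A percent growth of 40 corresponds to 60% growth inhibition; 0 means no net growth; -100 means all cells died. Active threshold: below 10.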 A number with no mark means an inactive call. Calls of active or inactive are those of the source.

Each compound was assayed on SNB-19 CNS (assay: NCI-60 one-dose screen, 48 h (100 = growth as untreated, 0 = no growth, -100 = all killed)). Conditions: 10 µM.
Procedure: Growth inhibition of the SNB-19 human tumor cell line is measured as a screen for anti-cancer activity. Cells are grown in 96 well plates and exposed to the test compound for 48 hours. Compounds are tested at a single concentration, which is 10^-5 M for most compounds. The reported endpoint is percent growth (GI% or GIPRCNT), where numbers from 0 - 100% represent growth inhibition, and numbers from -100% - 0 represent cell death. For example, a value of 40 represents 60% growth inhibition. A value of 0 means no net growth occurred over the course of the experiment. A value of -40 indicates 40% of cells at the beginning of the experiment died by the end of the experiment. A value of -100 means all cells are dead at the end of the experiment.
NCI-60 Human Tumor Cell Lines Screen was performed using the standard one-dose NCI protocol, which is described in more detail at https://dtp.cancer.gov/discovery_development/nci-60/default.htm.
Compounds with GIPRCNT values below 10 were considered active. Activity score was based on GIPRCNT using the following formula: […]
Score is 0 for GIPRCNT values of 100 or above, 50 for GIPRCNT values of 0, and 100 for GIPRCNT values of -100.

Compound | growth
CC[C@]12C=CCN3CC[C@@]4(c5cc(C#CCNc6ccc(C)c(Nc7nccc(-c8cccnc8)n7)c6)c(OC)cc5N(C)[C@H]4[C@@](O)(C(=O)OC)[C@@H]1OC(C)=O)C32 (stereo not given in full) | 48.1%
O=C(CNc1nc(-c2ccccc2)cs1)Nc1ccc([N+](=O)[O-])cc1 | 38.3%
O=C(CSc1nnc(-c2c[nH]c3ccccc23)n1-c1ccccc1)c1ccccc1 | 19.2%
Cn1cc(/C=N/Nc2cccc(Cl)n2)c2ccccc21 | 76.9%
COc1cc2c3c(n(CCCn4ccnc4)c(=O)c2cc1OC)-c1nc2c(cc1C3=O)OCO2 | 25.6%
CCNCCCn1c2c(c3cc(OC)c(OC)cc3c1=O)C(=O)c1cc3c(nc1-2)OCO3 | 24.9%
CC(=O)Nc1nc(-c2ccc(N3CCN(C)CC3)c(NS(=O)(=O)c3cccc4c(N(C)C)cccc34)c2)cs1 | 58.8%
CC(=O)c1ccc(Nc2nc(SCCC(C)C)nc(-c3ccc(F)cc3)c2C#N)cc1 | 20.4%
CC1(C)CC[C@]2(C(=O)N3CCOCC3)CC[C@]3(C)C(=CC[C@@H]4[C@@]5(C)CC[C@H](NCO)C(C)(C)[C@@H]5CC[C@]43C)[C@H]2C1 | -95.8% (active)
Cc1ccc(-c2ccc(SCC(=O)Nc3ccc(Cl)c(C(F)(F)F)c3)nn2)cc1 | 23.2%
O=C(c1ccc(O)cc1)C1[C@H](c2ccccc2Br)[C@@H](c2ccccc2)NC12C(=O)Nc1ccc(Cl)cc12 (stereo not given in full) | 17.2%
O=C(Nc1nc2ccccc2s1)c1ccc(Br)cc1 | 98.8%
CN1CCN(c2ccc(C(=O)/C=C/c3cc(Br)ccc3F)cc2)CC1 | 56.5%
Cc1ccc([N+](=O)[O-])c(C(=O)Nc2ccc(-c3ccc4c(c3)NC(=O)/C4=C\c3ccc[nH]3)cc2)c1 | 30.6%
Cc1nc(Nc2nc(C)c3ccc(OCCN4CCOCC4)cc3n2)[nH]c(=O)c1C | -2.34% (active)
COc1ccc(-c2ccc(/C=N/NC(=O)c3[nH]c4ccc(Br)cc4c3-c3ccccc3)o2)cc1 | 57.6%
O=C(N/N=C/c1ccc(B(O)O)o1)c1[nH]c2ccc(Br)cc2c1-c1ccccc1 | 40.7%
COc1cc2c(cc1OC)CN(CCCCOc1cc(O)c3c(=O)cc(-c4ccccc4)oc3c1)CC2 | 78.3%
COc1ccc(C(=O)CSc2nnc(-c3c[nH]c4ccccc34)n2-c2ccccc2)cc1 | 29.8%
Cc1ccc(/C(CSc2nnc(-c3c[nH]c4ccccc34)n2-c2ccccc2)=N/O)cc1 | -18.5% (active)

Compound | growth
O=C(CSc1nnc(-c2ccc3nc(-c4ccc(Cl)cc4)[nH]c3c2)o1)Nc1ccc(Br)cc1 | -26.6% (active)
CS(=O)(=O)Nc1ccc(-c2ccc3c(c2)ncn3-c2ccc(NC(=O)Nc3ccc(Cl)c(C(F)(F)F)c3)cc2)cc1 | -89.3% (active)
CN(CCO)c1oc(-c2ccccc2)nc1[P+](c1ccccc1)(c1ccccc1)c1ccccc1 | 9.54% (active)
COc1cc(/C=C/C(=O)c2ccc(F)cc2)ccc1Oc1nc(Nc2ccc(F)cc2)nc(N(C)C)n1 | 68.6%
Cc1cc2c(c(O)c1Br)-c1ncoc1C(=O)[C@]1(C)CC[C@H](C(C)C)[C@H]21 | 45%
CCOP(=O)(OCC)O[C@H]1CCC(=O)[C@@H]2[C@H]1[C@H]1C[C@@H]3[C@@]4(C)CCCC(C)(C(=O)OC)[C@@H]4CC[C@@]23C=C1C(C)C (stereo not given in full) | 68.1%
OCCCNc1oc(-c2ccccc2)nc1[P+](c1ccccc1)(c1ccccc1)c1ccccc1 | 4.56% (active)
Nc1nnc(-c2c[nH]c3ccc(F)cc23)c(-c2c[nH]c3ncccc23)n1 | 33.9%
O=c1[nH]c2ccccc2cc1CSc1ccc(Nc2nccc(-c3ccc(Cl)cc3)n2)cc1 | -40.3% (active)
CSc1nc(-c2cccc(C)c2)c2cc(-c3ccccc3)n(C)c2n1 | 30.2%
CC(C)Sc1nc(NC2CC2)c(C#N)c(-c2ccccc2)n1 | 25.7%
O=C(Nc1ccc(I)cc1)Nc1nc2ccc([N+](=O)[O-])cc2s1 | -94.3% (active)
CN1CCc2c(sc3ncnc(N/N=C/c4cn(-c5ccccc5)nc4-c4ccc(Cl)cc4)c23)C1 | 34.3%
COc1ccc(N(C)c2cc(C#N)nc3ccccc23)cc1N | 12.2%
O=c1oc2ccc(-c3ccc(F)cc3F)cc2c(=O)n1-c1ccc(F)c(Cl)c1 | 12.5%
CN1C(=O)N(C)C2SC(N/N=C/c3ccc(F)cc3)=NC21 (stereo not given) | 43.1%
O=C1Nc2cc(Cl)ccc2/C1=C/c1cccc(OCc2ccc(Br)cc2F)c1 | 28.6%
COc1cccc2nc(Nc3ccc(F)c(NC(=O)c4ccc(CN5CCN(C)CC5)c(C(F)(F)F)c4)c3)ccc12 | -49.2% (active)
CN1CCN(c2ccc(Nc3nc(NCCNC(=O)c4ccc(C(F)(F)F)cc4)c4sccc4n3)cc2)CC1 | 31.5%
COc1ccc(/C=C/C(=O)c2ccc(NC(=O)CN3C(=O)NC(C)(c4ccccc4)C3=O)cc2)cc1 (stereo not given) | 91.8%
